# Several values for one entry are separate records, joined by “and”; a condition that tells them apart may be missing. Identical values can stand only once. About 2,000 (36%) of roughly 5,500 compounds were called active. Not shown: some 18% with an inconclusive outcome. The list shows a part of the results. Values without a mark were called inactive. Cut-off read from the data, not from the text of the source: active = normalized growth mostly below about 0.91 (no sharp cut-off); inconclusive = no clear call, values can overlap the other calls; inactive = mostly above about 0.92.
# Assay: chemical genetic growth profiling, strain panel (AID 1159580);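 note: tested at 20 µM; growth read once vehicle control cultures reached saturation at 30 °C; 1 = growth at the plate median or of vehicle wells; lower values mean less growth of the strain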
# Settings: growth OD
# [1] = S. cerevisiae deletion strains, locus YBR021W, strain FUR4, stronger effect = lower value
# [2] = S. cerevisiae deletion strains, locus YBR229C, strain ROT2, stronger effect = lower value
# [3] = S. cerevisiae deletion strains, locus YCL029C, strain bik1, stronger effect = lower value
# [4] = S. cerevisiae deletion strains, locus YDL035C, strain GPR1, stronger effect = lower value
# [5] = S. cerevisiae deletion strains, locus YDL074C, strain BRE1, stronger effect = lower value
# [6] = S. cerevisiae deletion strains, locus YDL101C, strain DUN1, stronger effect = lower value
# [7] = S. cerevisiae deletion strains, locus YDL185W, strain tfp1, stronger effect = lower value
# [8] = S. cerevisiae deletion strains, locus YDL192W, strain arf1, stronger effect = lower value
# [9] = S. cerevisiae deletion strains, locus YDR101C, strain arx1, stronger effect = lower value
# [10] = S. cerevisiae deletion strains, locus YDR162C, strain NBP2, stronger effect = lower value
# [11] = S. cerevisiae deletion strains, locus YDR318W, strain mcm21, stronger effect = lower value
# [12] = S. cerevisiae deletion strains, locus YDR388W, stronger effect = lower value
# [13] = S. cerevisiae deletion strains, locus YDR502C, strain sam2, stronger effect = lower value
# [14] = S. cerevisiae deletion strains, locus YEL061C, strain CIN8, stronger effect = lower value
# [15] = S. cerevisiae deletion strains, locus YER110C, stronger effect = lower value
# [16] = S. cerevisiae deletion strains, locus YER155C, strain BEM2, stronger effect = lower value
# [17] = S. cerevisiae deletion strains, locus YER167W, strain BCK2, stronger effect = lower value
# [18] = S. cerevisiae deletion strains, locus YGL078C, strain dbp3, stronger effect = lower value
# [19] = S. cerevisiae deletion strains, locus YGL086W, strain mad1, stronger effect = lower value
# [20] = S. cerevisiae deletion strains, locus YGL248W, strain PDE1, stronger effect = lower value
# [21] = S. cerevisiae deletion strains, locus YGR135W, strain pre9, stronger effect = lower value
# [22] = S. cerevisiae deletion strains, locus YGR252W, strain gcn5, stronger effect = lower value
# [23] = S. cerevisiae deletion strains, locus YHR079C, strain IRE1 (second series), stronger effect = lower value
# [24] = S. cerevisiae deletion strains, locus YHR094C, strain hxt1, stronger effect = lower value
# [25] = S. cerevisiae deletion strains, locus YHR129C, strain ARP1, stronger effect = lower value
# [26] = S. cerevisiae deletion strains, locus YHR200W, strain rpn10, stronger effect = lower value
# [27] = S. cerevisiae deletion strains, locus YIL066C, strain RNR3, stronger effect = lower value
# [28] = S. cerevisiae deletion strains, locus YIL073C, strain SPO22, stronger effect = lower value
# [29] = S. cerevisiae deletion strains, locus YIL125W, strain kgd1, stronger effect = lower value
# [30] = S. cerevisiae deletion strains, locus YIR030C, strain dcg1, stronger effect = lower value
# [31] = S. cerevisiae deletion strains, locus YJL095W, strain BCK1, stronger effect = lower value
# [32] = S. cerevisiae deletion strains, locus YJL134W, strain LCB3, stronger effect = lower value
# [33] = S. cerevisiae deletion strains, locus YJL168C, strain set2, stronger effect = lower value
# [34] = S. cerevisiae deletion strains, locus YJL187C, strain SWE1 (second series), stronger effect = lower value
# [35] = S. cerevisiae deletion strains, locus YKL009W, strain mrt4, stronger effect = lower value
# [36] = S. cerevisiae deletion strains, locus YKL068W, stronger effect = lower value
# [37] = S. cerevisiae deletion strains, locus YKL085W, strain MDH1 (second series), stronger effect = lower value
# [38] = S. cerevisiae deletion strains, locus YKL085W, strain MDH1, stronger effect = lower value
# [39] = S. cerevisiae deletion strains, locus YKR001C, strain vps1, stronger effect = lower value
# [40] = S. cerevisiae deletion strains, locus YLR039C, strain RIC1, stronger effect = lower value
# [41] = S. cerevisiae deletion strains, locus YLR058C, strain SHM2, stronger effect = lower value
# [42] = S. cerevisiae deletion strains, locus YLR102C, strain apc9, stronger effect = lower value
# [43] = S. cerevisiae deletion strains, locus YLR268W, strain sec22, stronger effect = lower value
# [44] = S. cerevisiae deletion strains, locus YLR371W, strain rom2, stronger effect = lower value
# [45] = S. cerevisiae deletion strains, locus YLR418C, strain cdc73, stronger effect = lower value
# [46] = S. cerevisiae deletion strains, locus YML016C, strain PPZ1, stronger effect = lower value
# [47] = S. cerevisiae deletion strains, locus YML032C, strain rad52, stronger effect = lower value
# [48] = S. cerevisiae deletion strains, locus YML124C, strain tub3, stronger effect = lower value
# [49] = S. cerevisiae deletion strains, locus YMR078C, strain ctf18, stronger effect = lower value
# [50] = S. cerevisiae deletion strains, locus YMR223W, strain ubp8, stronger effect = lower value
# [51] = S. cerevisiae deletion strains, locus YMR307W, strain GAS1, stronger effect = lower value
# [52] = S. cerevisiae deletion strains, locus YNL067W, strain RPL9B, stronger effect = lower value
# [53] = S. cerevisiae deletion strains, locus YNL233W, strain BNI4, stronger effect = lower value
# [54] = S. cerevisiae deletion strains, locus YNL250W, strain rad50, stronger effect = lower value
# [55] = S. cerevisiae deletion strains, locus YNL271C, strain bni1, stronger effect = lower value
# [56] = S. cerevisiae deletion strains, locus YNL298W, strain CLA4, stronger effect = lower value
# [57] = S. cerevisiae deletion strains, locus YNL307C, strain MCK1, stronger effect = lower value
# [58] = S. cerevisiae deletion strains, locus YNR052C, strain pop2, stronger effect = lower value
# [59] = S. cerevisiae deletion strains, locus YOL012C, strain htz1
# [60] = S. cerevisiae deletion strains, locus YOL147C, strain pex11, stronger effect = lower value
# [61] = S. cerevisiae deletion strains, locus YOR061W, strain CKA2, stronger effect = lower value
# [62] = S. cerevisiae deletion strains, locus YOR069W, strain VPS5, stronger effect = lower value
# [63] = S. cerevisiae deletion strains, locus YOR136W, strain idh2, stronger effect = lower value
# [64] = S. cerevisiae deletion strains, locus YOR144C, strain elg1, stronger effect = lower value
# [65] = S. cerevisiae deletion strains, locus YOR184W, strain ser1, stronger effect = lower value
# [66] = S. cerevisiae deletion strains, locus YOR316C, strain cot1, stronger effect = lower value
# [67] = S. cerevisiae deletion strains, locus YPR119W, strain clb2, stronger effect = lower value
# [68] = S. cerevisiae deletion strains, locus YPR141C, strain kar3, stronger effect = lower value
# [69] = S. cerevisiae deletion strains, locus YPR163C, strain tif3, stronger effect = lower value
# [70] = S. cerevisiae deletion strains, locus YPR167C, strain met16, stronger effect = lower value
# [71] = S. cerevisiae deletion strains, strain wtn01, stronger effect = lower value
smiles,measurement,setting,value
COc1cc(C(=O)O)c2c(c1C)OC(=O)c1c(C)cc(O)c(C=O)c1O2,normalized growth,[1],0.989
same,normalized growth,[2],0.997
same,normalized growth,[3],1
same,normalized growth,[4],0.977
same,normalized growth,[5],0.943
same,normalized growth,[6],1
same,normalized growth,"S. cerevisiae deletion strains, locus YDL134C, strain PPH21, stronger effect = lower value",0.986
same,normalized growth,[7],0.93
same,normalized growth,[8],0.991
same,normalized growth,[9],1.01
same,normalized growth,"S. cerevisiae deletion strains, locus YDR150W, strain NUM1, stronger effect = lower value",0.997
same,normalized growth,[10],0.969
same,normalized growth,[11],1.01
same,normalized growth,[12],0.986
same,normalized growth,[13],1
same,normalized growth,[14],0.993
same,normalized growth,[15],0.969
same,normalized growth,[16],1.02
same,normalized growth,[17],1.01
same,normalized growth,[18],0.954
same,normalized growth,[19],0.986
same,normalized growth,[20],1.01
same,normalized growth,[21],0.988
same,normalized growth,[22],1.05
same,normalized growth,[23],0.988
same,normalized growth,[24],0.989
same,normalized growth,[25],1
same,normalized growth,[26],0.994
same,normalized growth,[27],0.998
same,normalized growth,[28],0.948
same,normalized growth,[29],0.927 (active)
same,normalized growth,[30],0.983
same,normalized growth,[31],0.998
same,normalized growth,[32],0.996
same,normalized growth,[33],0.972
same,normalized growth,[34],0.969
same,normalized growth,[35],0.974
same,normalized growth,[36],0.928 (active)
same,normalized growth,[37],0.911 (active)
same,normalized growth,[38],0.911 (active)
same,normalized growth,[39],0.971
same,normalized growth,[40],0.929
same,normalized growth,[41],1.01
same,normalized growth,[42],0.984
same,normalized growth,[43],0.956
same,normalized growth,[44],0.955
same,normalized growth,[45],0.939
same,normalized growth,[46],0.986
same,normalized growth,[47],0.996
same,normalized growth,[48],0.998
same,normalized growth,[49],0.975
same,normalized growth,[50],0.984
same,normalized growth,"S. cerevisiae deletion strains, locus YMR263W, strain SAP30, stronger effect = lower value",0.991
same,normalized growth,[51],0.923
same,normalized growth,[52],0.997
same,normalized growth,"S. cerevisiae deletion strains, locus YNL128W, strain TEP1, stronger effect = lower value",0.955
same,normalized growth,[53],1.01
same,normalized growth,[54],0.919
same,normalized growth,[55],0.917 (active)
same,normalized growth,[56],0.898 (active)
same,normalized growth,[57],0.989
same,normalized growth,[58],0.978
same,normalized growth,[59],0.7
same,normalized growth,[60],1.01
same,normalized growth,[61],0.999
same,normalized growth,[62],0.995
same,normalized growth,[63],1.02
same,normalized growth,[64],0.985
same,normalized growth,[65],0.975
same,normalized growth,[66],0.977
same,normalized growth,"S. cerevisiae deletion strains, locus YPL055C, strain LGE1, stronger effect = lower value",0.973
same,normalized growth,[67],0.977
same,normalized growth,[68],0.942
same,normalized growth,[69],0.985
same,normalized growth,[70],1.01
same,normalized growth,[71],0.987
Cc1cc(O)c(C=O)c2c1C(=O)Oc1c(C)c(O)c3c(c1O2)C(O)OC3=O (stereo unspecified),normalized growth,[1],1.03
same,normalized growth,[2],1
same,normalized growth,[3],0.981
same,normalized growth,[4],0.944
same,normalized growth,[5],0.956
same,normalized growth,[6],0.955
same,normalized growth,[7],0.954
same,normalized growth,[8],0.992
same,normalized growth,[9],0.994
same,normalized growth,[10],0.948
same,normalized growth,[11],0.98
same,normalized growth,[12],0.98
same,normalized growth,[13],0.974
same,normalized growth,[14],0.975
same,normalized growth,[15],0.971
same,normalized growth,[16],1.02
same,normalized growth,[17],0.993
same,normalized growth,[18],0.989
same,normalized growth,[19],0.966
same,normalized growth,[20],1
same,normalized growth,"S. cerevisiae deletion strains, locus YGR078C, strain PAC10, stronger effect = lower value",0.988
same,normalized growth,[21],0.951
same,normalized growth,"S. cerevisiae deletion strains, locus YGR229C, strain SMI1, stronger effect = lower value",1.03
same,normalized growth,[22],1.02
same,normalized growth,"S. cerevisiae deletion strains, locus YHR030C, strain SLT2, stronger effect = lower value",0.984 and 0.994
same,normalized growth,[23],0.97
same,normalized growth,"S. cerevisiae deletion strains, locus YHR079C, strain IRE1, stronger effect = lower value",0.983
same,normalized growth,[24],0.971
same,normalized growth,[25],0.963
same,normalized growth,[26],0.983
same,normalized growth,[27],0.962
same,normalized growth,[28],0.831
same,normalized growth,[29],0.974
same,normalized growth,[30],0.995
same,normalized growth,[31],1.02 and 0.991
same,normalized growth,[32],0.986
same,normalized growth,[33],0.969
same,normalized growth,[34],0.88
same,normalized growth,"S. cerevisiae deletion strains, locus YJR043C, strain POL32, stronger effect = lower value",0.973
same,normalized growth,"S. cerevisiae deletion strains, locus YJR066W, strain TOR1, stronger effect = lower value",0.965
same,normalized growth,[35],0.933
same,normalized growth,[36],0.98
same,normalized growth,[37],0.974
same,normalized growth,[38],0.974
same,normalized growth,[39],1.01
same,normalized growth,[40],0.996
same,normalized growth,[41],0.937
same,normalized growth,[42],0.986
same,normalized growth,"S. cerevisiae deletion strains, locus YLR113W, strain HOG1, stronger effect = lower value",0.984
same,normalized growth,[43],0.965
same,normalized growth,"S. cerevisiae deletion strains, locus YLR330W, strain CHS5, stronger effect = lower value",0.99
same,normalized growth,[44],0.948
same,normalized growth,[45],0.999
same,normalized growth,[46],0.957
same,normalized growth,[47],0.995
same,normalized growth,[48],0.975
same,normalized growth,[49],0.959
same,normalized growth,[50],0.966
same,normalized growth,[51],1.14
same,normalized growth,[52],0.981
same,normalized growth,"S. cerevisiae deletion strains, locus YNL153C, strain GIM3, stronger effect = lower value",0.959
same,normalized growth,"S. cerevisiae deletion strains, locus YNL183C, strain NPR1, stronger effect = lower value",0.944
same,normalized growth,[53],1.03
same,normalized growth,[54],0.963
same,normalized growth,[55],0.946
same,normalized growth,[56],0.986
same,normalized growth,[57],0.978
same,normalized growth,[58],0.955
same,normalized growth,[59],0.674
same,normalized growth,[60],0.97
same,normalized growth,[61],0.963
same,normalized growth,[62],0.982
same,normalized growth,[63],0.985
same,normalized growth,[64],0.974
same,normalized growth,[65],1.01
same,normalized growth,"S. cerevisiae deletion strains, locus YOR231W, strain MKK1, stronger effect = lower value",0.982
same,normalized growth,[66],0.984
same,normalized growth,"S. cerevisiae deletion strains, locus YPL241C, strain CIN2, stronger effect = lower value",0.994
same,normalized growth,"S. cerevisiae deletion strains, locus YPL256C, strain CLN2, stronger effect = lower value",0.928
same,normalized growth,[67],0.979
same,normalized growth,[68],0.969
same,normalized growth,[69],0.993
same,normalized growth,[70],0.983
same,normalized growth,[71],0.963
same,normalized growth,"S. cerevisiae strains, strain wild type, stronger effect = lower value",0.907
